{"source": "PubChem BioAssay AID623868", "about": "(Vanderbilt High Throughput Screening Facility, 2012)", "note": "Screen size: about 2,100 compounds; about 760 (36%) were called active. The list is a sample of the results. Values without a mark were called inactive.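 How the source made its calls: active means thallium-flux fluorescence traces judged by eye to show enhanced or reduced glutamate response, manual score 1 or -1, so both directions (some results past the limit were not filed as active); inactive means the rest, including fluorescent or raised-baseline compounds.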", "data": [{"test": "non-GIRK thallium flux modulation in mGlu8 cells, confirmation, counter-screen for GIRK activator project, cell-based, HEK-293 rmGlu8, no GIRK (AID 623868);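 further: extra codes mark interference with 3 for fluorescent and 4 for baseline rise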", "details": "thallium flux fluorescence, at 10 µM, actives lie on both sides, codes: 1 enhancer, -1 blocker, 0 none, thallium stimulus containing EC20 glutamate", "values": [{"smiles": "N#C/C(=N\\Nc1ccc(Cl)cc1)C(=O)c1ccccc1", "manual score": "-1 (active)"}, {"smiles": "COc1ccc(OCCCN2CCCCCC2)cc1", "manual score": 0}, {"smiles": "CC(C)NC(=O)c1nc2ccccc2s1", "manual score": 0}, {"smiles": "CCCCn1c(NC(=S)Nc2ccccc2)nc2ccccc21", "manual score": "1 (active)"}, {"smiles": "CCCCn1nnc(NC(=S)NC(=O)c2ccc(-c3cccc(Cl)c3Cl)o2)n1", "manual score": "1 (active)"}, {"smiles": "Cn1sc(NC(=O)c2cccc(Cl)c2)nc1=O", "manual score": "-1 (active)"}, {"smiles": "Fc1cc(F)c2nc(Nc3nc4c(F)cccc4s3)sc2c1", "manual score": "1 (active)"}, {"smiles": "Cc1ccccc1NC1=NC(=S)N(c2ccccc2)C12CCOC(C)(C)C2", "note": "(stereo unspecified)", "manual score": "1 (active)"}, {"smiles": "Cc1ccc(Nc2n[nH]c(C)c2[N+](=O)[O-])cc1C", "manual score": 0}, {"smiles": "NC(=O)SCC(=O)Nc1ccc(Cl)cc1", "manual score": 0}, {"smiles": "Cc1cc(CC(C)C)n(-c2nc3ccccc3c(=O)n2OCC(N)=O)n1", "manual score": 0}, {"smiles": "CC1CN(C2CC(C)(C)NC(C)(C)C2)CCC1=O", "note": "(stereo unspecified)", "manual score": 0}, {"smiles": "Cc1cccc(NC(=S)NC(=O)c2ccco2)n1", "manual score": "1 (active)"}, {"smiles": "O=C1OCCC1Sc1nc2cc(Cl)ccc2n1Cc1ccccc1", "note": "(stereo unspecified)", "manual score": "1 (active)"}, {"smiles": "S=C(Nc1ccccc1Cl)Nc1ccc(Cl)cc1Cl", "manual score": "1 (active)"}, {"smiles": "Cc1cc([N+](=O)[O-])ccc1NC(=S)NC(=O)Cc1ccccc1", "manual score": "1 (active)"}, {"smiles": "COc1ccc(OC)c(C2C(C(=O)c3cccs3)=C(O)C(=O)N2c2cc(C)on2)c1", "note": "(stereo unspecified)", "manual score": "-1 (active)"}, {"smiles": "Cc1ccc(NC(=S)N=Nc2c(O)n(C)c3ccc(S(=O)(=O)N4CCOCC4)cc23)cc1", "manual score": "1 (active)"}, {"smiles": "CCCCCCn1cnc2c(c1=O)c1nc3ccccc3nc1n2/N=C/c1ccco1", "manual score": 0}, {"smiles": "CC(C)C(=O)OCC(=O)Nc1ccc(N=Nc2ccccc2)cc1", "manual score": 0}, {"smiles": "COc1ccc2c(c1)Sc1ccccc1N2CCN(C)C", "manual score": 0}, {"smiles": "C=CCNc1nc(N2CCCC2)nc2ccccc12", "manual score": 0}, {"smiles": "Cc1nc(/N=C(\\N)NC(=O)c2ccccc2)nc2ccccc12", "manual score": 0}, {"smiles": "CCOC(=O)C1=NN(C(=O)c2ccc(C)cc2)C(O)(c2ccc(Cl)cc2)C1", "note": "(stereo unspecified)", "manual score": "1 (active)"}, {"smiles": "CCOc1ccc(-c2nc(-c3ccc(OC)c(OC)c3)no2)cc1OCC", "manual score": 0}, {"smiles": "CCc1cc(C(=O)NNC(=S)Nc2cc(C)ccc2C)cs1", "manual score": "1 (active)"}, {"smiles": "O=C(CSc1nnnn1-c1ccc(O)cc1)Nc1cccc(S(=O)(=O)N2CCCC2)c1", "manual score": 0}, {"smiles": "CC(C)=CCC(C)(C)CNC(=O)NC1CCCCC1", "manual score": 0}, {"smiles": "CCN(CC)S(=O)(=O)c1cc(NC(=O)Cn2cnc3ccccc3c2=O)ccc1C", "manual score": 0}, {"smiles": "Cc1ccc(C)c(NC(=S)N=Nc2c(O)n(C)c3ccc(S(=O)(=O)N4CCOCC4)cc23)c1", "manual score": "1 (active)"}, {"smiles": "Cc1cccc(NC(=S)N/C(=N/S(=O)(=O)c2ccccc2)c2ccccc2)c1", "manual score": "1 (active)"}, {"smiles": "C/C(=N\\NC(N)=S)c1ccc(Cl)s1", "manual score": 0.5}, {"smiles": "Cc1ccc(NC(=S)c2nc3ccccc3[nH]2)cc1", "manual score": "1 (active)"}, {"smiles": "O=C(COc1ccccc1)NC(=S)N1CCc2ccccc21", "manual score": "1 (active)"}, {"smiles": "COc1ccc(-n2cc(-c3ccccc3)[nH]c2=S)cc1", "manual score": "1 (active)"}, {"smiles": "COc1ccc(OC)c(S(=O)(=O)N(C)CC(=O)N2CCN(c3ccccc3F)CC2)c1", "manual score": 0}, {"smiles": "CCOC(=O)c1cc2n(c1N)-c1ccccc1C2=O", "manual score": 3}, {"smiles": "Cc1cc2[nH]c(=O)c3ccccc3n2n1", "manual score": 0}, {"smiles": "CC(=O)Nc1ccc(Oc2ncccn2)cc1", "manual score": 0}, {"smiles": "COCCn1nnnc1C(c1ccccc1)N1CCN(c2ccccc2)CC1", "note": "(stereo unspecified)", "manual score": 0}, {"smiles": "Fc1cccc2sc(Nc3nc4ccccc4s3)nc12", "manual score": 0}, {"smiles": "CSc1cccc(NC(=O)CN(c2ccc(C)cc2C)S(C)(=O)=O)c1", "manual score": 0}, {"smiles": "CCOC(=O)CN(C(=O)CSc1nnc(Cc2ccccc2)n1-c1ccc(C)cc1)c1ccccc1", "manual score": 0}, {"smiles": "O=C(c1ccccc1)N1CCCc2ccccc21", "manual score": 0}, {"smiles": "O=C(Nc1ccccc1N1CCCCC1)c1ccccc1F", "manual score": 0}, {"smiles": "CN(C(=S)NC(=O)c1ccccc1Br)C1CCCCC1", "manual score": "1 (active)"}, {"smiles": "CCCCN(Cc1ccccc1)S(=O)(=O)c1ccc2[nH]c(=O)oc2c1", "manual score": 0}, {"smiles": "CC(C)C1Cc2c(sc3c2c(=O)n(Cc2ccccc2)c2nncn32)CO1", "note": "(stereo unspecified)", "manual score": -0.5}, {"smiles": "CC(C)COc1ccc(Cc2cnc(N)nc2N)cc1", "manual score": 0}, {"smiles": "Cc1cccc(C(=O)NC(=S)Nc2ccccc2C(F)(F)F)c1", "manual score": "1 (active)"}, {"smiles": "CN=C1S/C(=C\\c2cc(C)n(-c3ccccc3F)c2C)C(=O)N1C", "manual score": 0}, {"smiles": "Cc1nc2ccccn2c1-c1csc(NCc2ccco2)n1", "manual score": -0.5}, {"smiles": "O=C(NCc1ccccc1)c1ccc2c(=O)n(CCCN3CCCC3=O)c(=S)[nH]c2c1", "manual score": 0}, {"smiles": "CC1=NN(/C(=N\\c2nnc(C)s2)Nc2ccccc2)[C@H](c2cccc3ccccc23)S1", "manual score": 1.5}, {"smiles": "Cc1ccc(NC(=O)Cn2cccc2)cc1Cl", "manual score": 0}, {"smiles": "Cc1ccc(-c2[nH]nc3c2C(c2ccoc2)C(C#N)=C(N)O3)cc1C", "note": "(stereo unspecified)", "manual score": 0}, {"smiles": "COc1ccc(N(CC(=O)NC2CCCC2)C(=O)Cn2nnc(-c3ccc(C)cc3)n2)cc1", "manual score": 0}, {"smiles": "Cc1oc(-c2cccc(Cl)c2)nc1CN1CCC(C(=O)NCc2ccco2)CC1", "manual score": 0}, {"smiles": "O=S(=O)(Nc1nc(-c2sccc2Cl)cs1)c1cc(Cl)ccc1Cl", "manual score": 0}, {"smiles": "CCOC(=O)c1c(NS(=O)(=O)c2cccc(OC)c2)sc2c1CCC2", "manual score": "1 (active)"}, {"smiles": "Cc1ccc(C(=O)NNC(=S)NC(=O)c2ccc(Cl)cc2Cl)cc1", "manual score": "1 (active)"}, {"smiles": "CCC1=NN(C(=O)c2cccc(Br)c2)C(O)(c2ccc(Br)cc2)C1", "note": "(stereo unspecified)", "manual score": "1 (active)"}, {"smiles": "Cc1cccc(NC(=S)N2CCC(C(=O)c3ccc(F)cc3)CC2)c1C", "manual score": 0}, {"smiles": "O=C1c2ccccc2NC(c2ccc(-c3cccc(Cl)c3)o2)N1O", "note": "(stereo unspecified)", "manual score": "1 (active)"}, {"smiles": "CCCN1CCC(NC(=O)Nc2ccc(F)cc2F)CC1", "manual score": 0}, {"smiles": "O=C(CSCCO)Nc1ccccc1", "manual score": 0}, {"smiles": "O=C(NC(=S)Nc1ccc(Oc2ccc(Cl)cc2)cc1)c1ccccc1", "manual score": 0}, {"smiles": "Cc1ccccc1N=Nc1c(C)[nH]n(C(N)=S)c1=O", "manual score": "1 (active)"}, {"smiles": "COc1cccc(NC(=O)Cn2cc(C#N)c3ccccc32)c1", "manual score": 0}, {"smiles": "COc1cc(OC)cc(C(=O)NC(=S)NCCc2ccccc2)c1", "manual score": 0}, {"smiles": "CC/C(=N\\NC(=S)Nc1ccc(OC)cc1)c1ccc(OC(F)F)cc1", "manual score": "1 (active)"}, {"smiles": "O=C(Nc1nc2ccc(Cl)cc2s1)c1ccc(Br)o1", "manual score": 0.5}, {"smiles": "CCn1c(=S)[nH]c2nc3c(cc2c1=O)CCCC3", "manual score": "1 (active)"}, {"smiles": "CCn1c(SCC(=O)Nc2oc(-c3ccccc3)c(-c3ccccc3)c2C#N)nnc1-c1ccco1", "manual score": 0}, {"smiles": "Cc1occc1C(=O)Nc1cccc(C(F)(F)F)c1", "manual score": 0}, {"smiles": "CC(C)c1nc(N2CCN(C(=O)c3ccccc3)CC2)c(C#N)c2c1COC(C)(C)C2", "manual score": 0}, {"smiles": "COc1cc(/C=C2\\SC(=S)NC2=O)ccc1OS(=O)(=O)c1ccccc1", "manual score": "1 (active)"}, {"smiles": "Cc1ccc(NC(=O)COC(=O)/C=C/c2ccco2)cc1S(=O)(=O)N(C)C", "manual score": 0}, {"smiles": "Cc1ccc(-c2nnn(CC(=O)N3CCCCC3)n2)c(-n2cnnn2)c1", "manual score": 0}, {"smiles": "C=C(C)CNC(=S)N/N=C(\\C)c1ccc(Cl)s1", "manual score": "1 (active)"}, {"smiles": "COc1ccccc1C(c1nnnn1CCc1ccccc1)N1CCCCCC1", "note": "(stereo unspecified)", "manual score": 0}, {"smiles": "O=C(Nc1nnc(-c2ccc(Cl)cc2)o1)c1ccccc1Br", "manual score": "1 (active)"}, {"smiles": "CC(Nc1ccc(Br)cn1)c1cc(Cl)ccc1O", "note": "(stereo unspecified)", "manual score": 0}, {"smiles": "C(/C=C/C=C/Nc1ccccc1)=Nc1ccccc1", "manual score": 3}, {"smiles": "CCN(CC)c1ccc(NC(=O)c2nc3nc(C)cc(C(F)F)n3n2)cc1", "manual score": 0}, {"smiles": "S=C(NN=C1C2CC3CC(C2)CC1C3)Nc1ccccc1", "manual score": "1 (active)"}, {"smiles": "CC(/C=N/n1c(C2CCCCC2)n[nH]c1=S)=C\\c1ccccc1", "manual score": "1 (active)"}, {"smiles": "CCN(CC)c1ccc2cc(-c3nc4ccccc4[nH]3)c(=O)oc2c1", "manual score": 3}, {"smiles": "Cc1c(C(=O)NCc2cccnc2)oc2ccc(S(=O)(=O)N3CCC4(CC3)OCCO4)cc12", "manual score": 0}, {"smiles": "CC(O)c1nc2ccccc2n1C1CCCCC1", "note": "(stereo unspecified)", "manual score": 0}, {"smiles": "O=C(Nc1ccc2c(c1)OCCO2)NC12CC3CC(CC(C3)C1)C2", "manual score": 0}, {"smiles": "CC1CC2=C(CC1/C=N/NC(N)=S)C(C)(C)CCC2", "note": "(stereo unspecified)", "manual score": 0}, {"smiles": "Cc1ccc(C2c3c(oc4ccc(Cl)cc4c3=O)C(=O)N2CCCN2CCOCC2)o1", "note": "(stereo unspecified)", "manual score": "1 (active)"}, {"smiles": "C=CCN(CC=C)C(=S)NC(=O)c1ccc(OC)c(Br)c1", "manual score": "1 (active)"}, {"smiles": "Cc1c(NC(=S)NC(NC(=O)CC(C)C)C(Cl)(Cl)Cl)c(=O)n(-c2ccccc2)n1C", "note": "(stereo unspecified)", "manual score": 0}, {"smiles": "CCn1c(SCC(N)=O)nc2sc3c(c2c1=O)CCCC3", "manual score": "1 (active)"}, {"smiles": "O=c1c2ccccc2nc(-c2ccccc2)n1/N=C/c1ccc([N+](=O)[O-])cc1", "manual score": 0}, {"smiles": "CC(C)NS(=O)(=O)c1ccc(OCC(=O)Nc2ccc3c(c2)OCO3)c(Cl)c1", "manual score": 0}, {"smiles": "Cc1cc(C(F)(F)F)c2c(=O)[nH]c(=O)n(Cc3ccccc3)c2n1", "manual score": 0}, {"smiles": "CC1CCN(c2ccccc2NC(=S)NC(=O)c2cccs2)CC1", "manual score": "1 (active)"}, {"smiles": "COC(=O)C1=NN(c2ccccc2)C2C(=O)N(c3ccccc3OC)C(=O)C12", "note": "(stereo unspecified)", "manual score": 0}, {"smiles": "Cn1cc(CCC(=O)NCc2ccc3c(c2)OCO3)c2ccccc21", "manual score": 0}, {"smiles": "O=C(N/N=C/c1ccc2cccc(OCc3ccccc3)c2n1)c1ccc(Br)cc1", "manual score": "1 (active)"}, {"smiles": "Cc1[nH]c2ccccc2c1CN1CCc2ccccc2C1", "manual score": 0}, {"smiles": "Cc1ccc(OCC(=O)NNC(=O)C(=O)NC(C)(C)C)cc1", "manual score": "1 (active)"}, {"smiles": "O=C(Nc1nnc(-c2ccc(Cl)cc2)o1)c1nc2ccccc2s1", "manual score": "1 (active)"}]}]}
